Reference: PubChem BioAssay AID504652 (National Center for Advancing Translational Sciences (NCATS), 2011)
Several values for one entry are separate records, joined by “and”; a condition that tells them apart may be missing. Equal values may be shown once. The campaign covered roughly 360,000 compounds. About 11,000 (3.1%) were called active. Rule as the data show it: active = activity change below about -30%; inactive = the rest. The entries come from a sample that favours actives as a whole. Some compounds were tested as several samples or in several runs, with calls that do not always agree.

molecular target: D(1A) dopamine receptor (Homo sapiens) (UniProt P21728); experiment: Antagonist of Human D 1 Dopamine Receptor: qHTS; conditions: HEK293 TREx D1 cells, calcium flux, dopamine EC80; at 10 µM; stronger effect = lower value
Method in brief: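 Inducible Hek293 Trex D1 cells (tetracycline, overnight, 30 C). Calcium dye 30–90 min RT. Antagonist mode: EC80 dopamine added after 180 s compound read.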
% is scaled to controls: 0 for no effect and ±100 for the full control effect.

Sequence of D(1A) dopamine receptor (Homo sapiens) (P21728 whole entry, looked up): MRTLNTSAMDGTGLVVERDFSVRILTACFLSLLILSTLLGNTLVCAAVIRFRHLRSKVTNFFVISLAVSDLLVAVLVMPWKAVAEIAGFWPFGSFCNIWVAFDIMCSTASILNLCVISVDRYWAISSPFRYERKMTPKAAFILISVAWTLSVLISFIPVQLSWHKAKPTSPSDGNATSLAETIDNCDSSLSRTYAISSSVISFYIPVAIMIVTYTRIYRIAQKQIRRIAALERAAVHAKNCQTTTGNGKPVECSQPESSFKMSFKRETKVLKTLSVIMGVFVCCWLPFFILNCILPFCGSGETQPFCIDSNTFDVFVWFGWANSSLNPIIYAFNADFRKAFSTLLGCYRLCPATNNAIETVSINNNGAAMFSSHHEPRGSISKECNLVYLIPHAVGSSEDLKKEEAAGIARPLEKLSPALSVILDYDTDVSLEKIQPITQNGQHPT

Structure (SMILES) | activity change, negative = inhibition
O=C(CCl)Nc1ccc(Sc2ccc(NC(=O)CCl)cc2)cc1 | -33.1% (active)
O=C(CSc1nnc(-c2ccc(NS(=O)(=O)c3ccccc3)cc2)o1)NCC1CCCO1 (centres undefined) | -3.8% (inactive)
COc1ccc(C(=O)NCCn2nc(C)cc2C)cc1OC1CCN(C(C)=O)CC1 | 1.96% (inactive)
Cc1ccc(C)n1-c1nnc(N2CCC(C(=O)NCc3ccc(F)cc3)CC2)s1 | 0.798% (inactive)
Cn1c(=O)c2sccc2n2c(CCC(=O)NCc3ccccc3Cl)nnc12 | -4.17% (inactive)
COc1ccccc1Cc1nc2ccccc2nc1SCC(=O)N1CCCc2ccccc21 | -2.97% (inactive)
Cc1cc2c(cc3c(SCc4cccc(Cl)c4)nnc(C)n32)o1 | -2.95% (inactive)
CCN1CCCC1CNC(=O)c1cc2c(=O)n(C)c3ccccc3c2n1C (centres undefined) | -10.7% (inactive)
O=C(Cn1cnc2c(cnn2-c2ccc(F)cc2)c1=O)NCCc1ccccc1 | -6.16% (inactive)
COc1ccc(C(=O)Nc2ccnn2C2CCN(Cc3ccncc3)CC2)cc1 | -37.3% (active)
Cc1ccccc1OCc1nc2c3cnn(-c4ccccc4F)c3ncn2n1 | 3.88% (inactive)
COc1ccc(NC(=O)NC(C)c2c(-n3cccc3)sc(C)c2C)cc1OC (centres undefined) | -6.54% (inactive)
CCOC(=O)c1cc(-c2ccc(OC)c(S(=O)(=O)Nc3ccc(OC)cc3OC)c2)on1 | -13.6% (inactive)
CCn1c(C)c(C)c2cc(C(=O)N3CCN(c4cccc(C)c4C)CC3)ccc21 | 25% (inactive) and -43.2% (active)
OCc1ccc(OCCCOc2cccc3cccnc23)cc1 | -4.17% (inactive)
COc1cc(OC)cc(-c2nc3nc(C)c(CCC(=O)Nc4ccc(C)cc4)c(C)n3n2)c1 | -10.7% (inactive)
CCOC(=O)C1CCCN(S(=O)(=O)c2cc(-c3cc(C)no3)ccc2OC)C1 (centres undefined) | -12.1% (inactive)
CC(C)C12CN3CC(C(C)C)(CN(C1)C3c1ccc(OCc3ccccc3)cc1)C2=O (centres undefined) | -2.54% (inactive)
COc1cccc(CNc2nccn(-c3ccc(OC)c(OC)c3)c2=O)c1 | 6.9% (inactive)
CC(C)C(NC(=O)c1cccc(S(=O)(=O)N2CCOCC2)c1)C(=O)NCCc1ccccn1 (centres undefined) | 10.6% (inactive)
CCN(CC)S(=O)(=O)c1ccc(N2CCCC2)c(NS(=O)(=O)c2cccs2)c1 | -40.2% (active)
O=C1C=C(c2cccc(Cl)c2)C[C@@H](c2ccc(F)cc2)C1 | -32% (active)
Cc1cc(F)ccc1NC1(c2ccccc2)C(=O)c2ccccc2C1=O | -5.68% (inactive)

Structure (SMILES) | activity change, negative = inhibition
CC1CCCN(CCOCCOc2ccccc2-c2ccccc2)C1 (centres undefined) | -48.5% (active)
CCc1ccc(CN(Cc2ccco2)C(=O)c2ccccc2Cl)cc1 | -13.4% (inactive)
NC(=O)NCCCC(=O)O | -51% (active)
COc1ccc(-c2cc(C(=O)NCc3cc(OC)c(OC)c(OC)c3)[nH]n2)cc1 | -10.2% (inactive)
O=C(C1CCCO1)N1CCC(c2nc3ccccc3[nH]2)CC1 (centres undefined) | -12.2% (inactive)
c1ccc(-c2csc(N3CCc4ccccc4C3)n2)cc1 | 4.74% (inactive)
O=C(CN1c2ccccc2S(=O)(=O)c2ccccc21)Nc1cccc(C(F)(F)F)c1 | -3.23% (inactive)
CC1(C(=O)NNC(=S)NCC2CCCO2)CC1(Cl)Cl (centres undefined) | -33.9% (active)
COc1ccc(C(=O)c2oc3ccccc3c2NC(=O)COc2cccc(C)c2)cc1 | -10.1% (inactive)
Cc1csc(NC(=O)C2=COCCO2)n1 | -2.15% (inactive)
CN(CC(=O)NCCc1ccccn1)S(=O)(=O)c1ccc(Cl)cc1 | -32.4% (active)
N/C(=N\OC(=O)Nc1ccccc1)c1ccno1 | -30.9% (active)
N#Cc1nc(/C=C/c2ccc(F)cc2)oc1NC1CCCCC1 | -1.82% (inactive)
COc1cc(C(=O)N2CCN(C/C=C/c3ccccc3)CC2)cc(OC)c1C | 6.67% (inactive)
Cc1ccc(CNC(=O)c2cc(-c3ccccc3C)n(CC3CC(c4cccc([N+](=O)[O-])c4)=NO3)n2)cc1 (centres undefined) | -15.8% (inactive)
CCOc1ccccc1OCCCNCc1ccccc1 | -23.9% (inactive)
O=C(Cn1c(=O)nc(-c2ccccc2)c2cc(Cl)ccc21)NCc1ccc(Cl)cc1 | 7.3% (inactive)
COc1ccc(NC(=O)COCc2cc(-c3ccco3)on2)cc1 | 8.36% (inactive)
Cc1nn(-c2ccc(F)cc2)c(-n2cccc2)c1C(=O)N1CCN(c2ccccc2)CC1 | 21% (inactive)
Cc1ccc(-c2cnc(C3CC3)o2)cc1S(=O)(=O)Nc1cccc(C)c1C | 9.76% (inactive)
COc1ccc(C(=O)NC(=S)Nc2ccccc2N2CCN(S(C)(=O)=O)CC2)cc1OC | -7.6% (inactive)
CCNS(=O)(=O)c1cc(-c2nnc(Nc3cccc(C(F)(F)F)c3)c3ccccc23)ccc1C | -6.09% (inactive)
CCOc1cc(C(=S)N2CCOCC2)ccc1OS(=O)(=O)c1ccc(Br)cc1 | -30.6% (active)

Structure (SMILES) | activity change, negative = inhibition
COc1cc(Cl)c(C)cc1Nc1nnc(-n2nc(C)cc2C)c2ccccc12 | -5.89% (inactive)
CCOc1ccc(C(=O)NC(=S)Nc2ccc(NC(=O)C(C)C)cc2)cc1[N+](=O)[O-] | -38.8% (active)
O=C(COc1ccc(Cl)cc1)NCc1nnc(SCC(=O)NCC2CCCO2)o1 (centres undefined) | -31.2% (active)
Cc1ccccc1CN1C(=O)c2ccccc2Sc2ccc(C(=O)NCCCN3CCOCC3)cc21 | -9.56% (inactive) and -12% (inactive)
Cc1ccc(C2CC(c3cccc(C)c3)n3nc(N)nc3N2)cc1 (centres undefined) | 9.87% (inactive)
CCOc1ccc(NC(=O)C(=O)NCCc2csc3nc(-c4ccccc4F)nn23)cc1 | -3.3% (inactive)
N=c1n(Cc2ccc(Cl)cc2)c2ccccc2n1CC(O)c1ccco1 (centres undefined) | -51.9% (active)
CC(=O)N1CCCc2ccc(NS(=O)(=O)c3ccc(F)cc3F)cc21 | 8.04% (inactive)
O=C(CN1C(=O)COc2ccc(S(=O)(=O)N3CCCCCC3)cc21)N1CCN(c2cccc(C(F)(F)F)c2)CC1 | -0.903% (inactive)
Cc1ccc(NC(=O)Nc2ccccc2)c(Br)c1 | -35.1% (active)
COc1ccc(/C=C/c2nc(C#N)c(NCc3ccc(F)cc3)o2)cc1OC | -16% (inactive)
Cc1cc(OCC(=O)Nc2ncn[nH]2)c(C)c(C)c1Br | 3.31% (inactive)
Cc1ccsc1CN(C(=O)c1oc2ccc(Br)cc2c1C)C1CCS(=O)(=O)C1 (centres undefined) | -12.9% (inactive)
Fc1ccc(CSc2nc(NCc3ccccc3)c3ccccc3n2)cc1 | 21.1% (inactive)
NCCCC[C@@H]1NC(=O)[C@H](CCC(=O)O)NC(=O)c2cc([N+](=O)[O-])cc(I)c2NCC[C@@H](C(N)=O)NC1=O | -2.74% (inactive)
Cc1c(C(=O)NC(C)C2CC3CCC2C3)cccc1[N+](=O)[O-] (centres undefined) | 18.8% (inactive)
CCOc1ccc(-c2nonc2NC(=O)c2oc3ccc(CC)cc3c2C)cc1 | -6.14% (inactive)
CCS(=O)(=O)N1CCc2cc(C(=O)NCc3ccc(OC)cc3)ccc21 | 1.59% (inactive)
O=C(Cn1c(-c2ccc(Cl)cc2)noc1=O)N1CCN(c2ccccc2F)CC1 | -13.7% (inactive)
CN1CCN(CCC(=O)N/N=C/C=C2\N(C)c3ccccc3C2(C)C)CC1 | -8.35% (inactive)
O=C(NCCCNc1ccc([N+](=O)[O-])cc1Cl)c1ccccc1F | -30.1% (active)
COc1ccc(-c2noc(CCC(=O)N(C)c3ccccc3C)n2)cc1 | -13% (inactive)
CC(=O)N(OCc1ccc(OC(C)C)c(Cl)c1)C(C)=O | -4.21% (inactive)

Structure (SMILES) | activity change, negative = inhibition
CCOc1ccc(OCC)c(Nc2nc3ccccc3n3nnnc23)c1 | 1.86% (inactive)
CCN1CCN(CCCNC(=O)c2cnn(-c3ccc(C)cc3C)c2C2CCN(C(=O)OC(C)(C)C)CC2)CC1 | 6.05% (inactive)
CCOc1ccc(CCNC(=O)c2cc3c(=O)n(C)c4ccccc4c3n2C)cc1 | -46.8% (active)
CC(C)(C)N1C(=O)[C@H]2[C@@H](c3ccc(Br)cc3)N3C(=O)N(c4cccc(Cl)c4)C(=O)[C@@]3(C)[C@H]2C1=O | -17.7% (inactive)
C#CCOCCOCCOCCNc1nc(N2CCN(C(=O)[C@H](Cc3ccc(O)cc3)n3cc(C(N)CC(C)C)nn3)CC2)nc(N2CCN(C(=O)[C@H](CCC(=O)O)n3cc(C(N)[C@H](C)CC)nn3)CC2)n1 (some centres undefined) | -5.53% (inactive)
CCCNC(=O)C1CCN(c2nc3ccc(C)cc3[nH]2)CC1 | 2.03% (inactive)
Cc1ccc(NC2=C(c3ccc(C(F)(F)F)cc3)C(=O)c3ccccc32)cc1F | -32.9% (active)
Cc1ccc2c(=O)c(C(=O)c3ccc(F)cc3)cn(CC(=O)NC3CCCCC3)c2n1 | -3.19% (inactive)
CCOc1ccc(Nc2ncnc3scc(-c4ccc(OC)cc4)c23)cc1 | 13.2% (inactive)
COc1ccc(C)cc1Nc1nc2ccccc2c2nnc(C)n12 | 1.83% (inactive)
O=C(CSc1ccc(-c2ccccc2)nn1)NCC1CCCO1 (centres undefined) | 5.37% (inactive)
CCOc1cc(NC(=S)NCCCOC)c(OCC)cc1NC(=O)c1ccco1 | -35.1% (active)
COc1cc(OC)c(OC)cc1/C=C/c1nc2ccccc2c(=O)n1-c1ccc(Br)c(C)c1 | 0.553% (inactive)
COc1ccc2cc(C(=O)NCC3CCCO3)[nH]c2c1 (centres undefined) | -7.79% (inactive)
N/C(Cc1ccc([N+](=O)[O-])cc1)=N\OC(=O)C1CCCCC1 | -11.7% (inactive)
CC(C)(C)NC(=O)NC(=O)COC(=O)Cc1ccc(Cl)cc1Cl | -36.3% (active)
CSCCC(NC(=O)c1ccccc1)C(=O)N1CCN(Cc2ccc(Cl)cc2)CC1 (centres undefined) | 18.2% (inactive)
CC(=O)Nc1ccc(NC(=O)CCCc2nc(-c3ccc(C(C)(C)C)cc3)no2)cc1 | 2.77% (inactive)
Cc1ccc(Nc2nnc(SC(C)C(=O)NC3CC3)s2)cc1 (centres undefined) | -6.59% (inactive)
COc1cc(NC(=O)Cn2c(=O)n(Cc3ccco3)c(=O)c3oc4ccccc4c32)cc(OC)c1 | 8.05% (inactive)
